Measured values taken from PubChem BioAssay (NCATS).
Records with an inconclusive call do not appear. Activity calls are given as the source filed them. Calls follow the shape of the dose curve; as a rule, active = well fitted inhibition curve with a large enough effect; inconclusive = small, poorly fitted or top-dose-only effect; inactive = flat fitted curve, though single readings scatter.

What was measured:
Assay in all cases: qHTS profiling for inhibitors of Plasmodium falciparum proliferation (AID 504749); also: nearly all actives have a fitted effect of over 60% in size
Details in all cases: P. falciparum in erythrocytes, SYBR Green DNA, 72 h; series mostly up to 28.7 µM
CP256 = test system: CP256
Procedure, shortened: (§1)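 P. falciparum-infected erythrocytes (0.3% parasitemia, 2.5% hematocrit final) were exposed to compounds for 72 h at 37 C in 5% CO2, then lysed with SYBR Green buffer overnight at room temperature; parasite DNA fluorescence was normalized to artemisinin and DMSO controls.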

CP260 = test system: CP260
Procedure, shortened: as §1

CP262 = test system: CP262
Procedure, shortened: as §1

CP265 = test system: CP265
Procedure, shortened: as §1

CP268 = test system: CP268
Procedure, shortened: as §1

CP269 = test system: CP269
Procedure, shortened: as §1

CP286 = test system: CP286
Procedure, shortened: as §1

CP291 = test system: CP291
Procedure, shortened: as §1

CP297 = test system: CP297
Procedure, shortened: as §1

CP305 = test system: CP305
Procedure, shortened: as §1

CP315 = test system: CP315
Procedure, shortened: as §1

CP325 = test system: CP325
Procedure, shortened: as §1

CP329 = test system: CP329
Procedure, shortened: as §1

CP335 = test system: CP335
Procedure, shortened: as §1

DFO2036 = test system: DFO2036
Procedure, shortened: as §1

DIV14 = test system: DIV14
Procedure, shortened: as §1

DIV17 = test system: DIV17
Procedure, shortened: as §1

DIV30 = test system: DIV30
Procedure, shortened: as §1

Dd2 = test system: Dd2
Procedure, shortened: as §1

ECU = test system: ECU
Procedure, shortened: as §1

FAB9 = test system: FAB9
Procedure, shortened: as §1

GB4 = test system: GB4
Procedure, shortened: as §1

HB3 = test system: HB3
Procedure, shortened: as §1

ICS = test system: ICS
Procedure, shortened: as §1

JCK = test system: JCK
Procedure, shortened: as §1

N140 = test system: N140
Procedure, shortened: as §1

P94_40 = test system: P94_40
Procedure, shortened: as §1

PAD = test system: PAD
Procedure, shortened: as §1

PC15 = test system: PC15
Procedure, shortened: as §1

PC26 = test system: PC26
Procedure, shortened: as §1

PC49 = test system: PC49
Procedure, shortened: as §1

SC27B = test system: SC27B
Procedure, shortened: as §1

TAB109 = test system: TAB109
Procedure, shortened: as §1

TAB113 = test system: TAB113
Procedure, shortened: as §1

TAB165 = test system: TAB165
Procedure, shortened: as §1

W2 = test system: W2
Procedure, shortened: as §1

Measured: Potency
Potency is read from the fitted curve at half-maximal effect.

CCOC(=O)c1cncn1[C@@H](C)c1ccccc1
inactive: CP256 | CP260 | CP262 | CP265 | CP268 | CP269 | CP286 | CP291 | CP297 | CP305 | CP315 | CP325 | CP329 | CP335 | DFO2036 | DIV14 | DIV17 | DIV30 | Dd2 | ECU | FAB9 | GB4 | HB3 | ICS | JCK | N140 | P94_40 | PAD | PC15 | PC26 | PC49 | SC27B | TAB109 | TAB113 | TAB165
active: W2 1.81 µM
